Laboratory results from PubChem BioAssay.
Active and inactive are the calls of the source.

Columns and labels:
[1] = E. coli DRC41 culture turbidity changes, primary screen, E. coli filamentation inducer project, strain DRC41, OD650, 48 h (AID 1152);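 note: E. coli MC1000 strain DRC41 lacking acrAB efflux pump and sulA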; conditions: E. coli DRC41 (acrAB sulA), higher = more signal, called active from +8 up or from −8 down
[2] = small-molecule binders of probe aLefty1, primary screen, biochemical, small-molecule microarray, 635/667 nm fluorescence (AID 1153); conditions: higher = more signal;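 note: score merges spot fluorescence with signal-to-noise ratio from the scanned slide images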
[3] = PSAC antagonists in infected red cells, primary screen, cell-based, P. falciparum Indochina, OD700, 1 h (AID 1154); conditions: P. falciparum Indochina infected RBC osmotic lysis, higher = more signal, called active from +8 up or from −8 down
[4] = PSAC antagonists in infected red cells, primary screen, cell-based, P. falciparum Indochina, OD700, 2 h (AID 1155);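 note: lysis reports solute entry through the parasite surface anion channel PSAC; channel blockers reduce lysis of infected cells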; conditions: P. falciparum Indochina infected erythrocytes, osmotic lysis OD700; higher = more signal, called active from +8 up or from −8 down
[5] = osmotic lysis modulators in infected erythrocytes, primary screen, PSAC antagonist project, cell-based, P. falciparum Indochina, OD700, 3 h (AID 1156); conditions: higher = more signal, called active from +8 up or from −8 down
[6] = PSAC antagonists in infected red cells, primary screen, cell-based, P. falciparum Indochina, OD700, 18 h (AID 1157); conditions: P. falciparum Indochina infected erythrocytes, osmotic lysis OD700, 18 h; higher = more signal, called active from +8 up or from −8 down
[7] = modulators of S6 phosphorylation in cells, primary screen, cell-based, A549, cytoblot, luminescence, serum-stimulated (AID 1158); conditions: A549 phospho-S6 cytoblot, 5 h, higher = more signal;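 note: serum-stimulated A549 lung adenocarcinoma cells; signal is phosphorylated S6 detected by cytoblot immunostaining with HRP secondary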
[8] = target: NADPH oxidase 2 (Homo sapiens) (UniProt P04839); experiment: NOX2-dependent H2O2 signal modulators, primary screen, NOX inhibitor project, cell-based, HEK293-NOX2, PMA-stimulated, Amplex Red fluorescence (AID 1159); conditions: 45 min, higher = more signal, called active from +8 up or from −8 down; note: test concentration not given here
Chain of NADPH oxidase 2 (Homo sapiens) (P04839 whole entry, looked up): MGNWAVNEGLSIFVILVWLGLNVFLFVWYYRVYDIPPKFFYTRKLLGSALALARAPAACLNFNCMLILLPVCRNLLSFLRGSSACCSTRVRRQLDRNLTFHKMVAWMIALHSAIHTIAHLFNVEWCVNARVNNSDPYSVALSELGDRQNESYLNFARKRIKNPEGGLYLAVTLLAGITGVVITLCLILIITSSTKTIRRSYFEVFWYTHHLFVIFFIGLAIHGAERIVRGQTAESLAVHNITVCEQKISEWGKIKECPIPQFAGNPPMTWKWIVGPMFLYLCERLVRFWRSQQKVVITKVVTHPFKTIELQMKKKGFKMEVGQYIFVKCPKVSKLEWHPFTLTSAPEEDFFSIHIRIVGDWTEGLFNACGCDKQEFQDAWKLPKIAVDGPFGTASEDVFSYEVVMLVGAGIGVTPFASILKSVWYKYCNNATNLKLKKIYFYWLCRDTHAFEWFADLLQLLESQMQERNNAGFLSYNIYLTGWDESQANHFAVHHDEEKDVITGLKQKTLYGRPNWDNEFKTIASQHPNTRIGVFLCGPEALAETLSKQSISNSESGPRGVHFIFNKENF

[9] = target: NADPH oxidase 4 (Homo sapiens) (UniProt Q9NPH5); experiment: NOX4-dependent H2O2 signal modulators, primary screen, NOX inhibitor project, cell-based, HEK293-NOX4, tetracycline-induced, Amplex Red fluorescence (AID 1160); conditions: 45 min, higher = more signal, called active from +8 up or from −8 down
Chain of NADPH oxidase 4 (Homo sapiens) (Q9NPH5 whole entry, looked up): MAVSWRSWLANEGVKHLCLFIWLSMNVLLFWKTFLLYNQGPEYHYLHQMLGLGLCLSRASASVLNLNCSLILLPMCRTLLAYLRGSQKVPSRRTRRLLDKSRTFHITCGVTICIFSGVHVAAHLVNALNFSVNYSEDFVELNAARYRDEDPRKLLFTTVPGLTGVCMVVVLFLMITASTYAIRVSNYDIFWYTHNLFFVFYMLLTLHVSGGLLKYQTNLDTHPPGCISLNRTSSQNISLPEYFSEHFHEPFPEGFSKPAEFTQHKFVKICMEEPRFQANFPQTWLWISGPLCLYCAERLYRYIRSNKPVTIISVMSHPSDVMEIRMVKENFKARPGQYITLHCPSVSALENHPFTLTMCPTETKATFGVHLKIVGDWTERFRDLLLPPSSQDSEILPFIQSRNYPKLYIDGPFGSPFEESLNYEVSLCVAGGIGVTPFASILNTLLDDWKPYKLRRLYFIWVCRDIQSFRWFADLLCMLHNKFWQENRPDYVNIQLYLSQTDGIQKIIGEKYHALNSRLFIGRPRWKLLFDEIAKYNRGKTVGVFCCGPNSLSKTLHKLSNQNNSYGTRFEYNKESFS

[10] = target: NADPH oxidase 5 (Homo sapiens) (UniProt Q96PH1); experiment: NOX5-dependent H2O2 signal modulators, primary screen, NOX inhibitor project, cell-based, HEK293-NOX5, Amplex Red fluorescence (AID 1161); conditions: HEK293-NOX5, ionomycin, 45 min, higher = more signal
Chain of NADPH oxidase 5 (Homo sapiens) (Q96PH1 whole entry, looked up): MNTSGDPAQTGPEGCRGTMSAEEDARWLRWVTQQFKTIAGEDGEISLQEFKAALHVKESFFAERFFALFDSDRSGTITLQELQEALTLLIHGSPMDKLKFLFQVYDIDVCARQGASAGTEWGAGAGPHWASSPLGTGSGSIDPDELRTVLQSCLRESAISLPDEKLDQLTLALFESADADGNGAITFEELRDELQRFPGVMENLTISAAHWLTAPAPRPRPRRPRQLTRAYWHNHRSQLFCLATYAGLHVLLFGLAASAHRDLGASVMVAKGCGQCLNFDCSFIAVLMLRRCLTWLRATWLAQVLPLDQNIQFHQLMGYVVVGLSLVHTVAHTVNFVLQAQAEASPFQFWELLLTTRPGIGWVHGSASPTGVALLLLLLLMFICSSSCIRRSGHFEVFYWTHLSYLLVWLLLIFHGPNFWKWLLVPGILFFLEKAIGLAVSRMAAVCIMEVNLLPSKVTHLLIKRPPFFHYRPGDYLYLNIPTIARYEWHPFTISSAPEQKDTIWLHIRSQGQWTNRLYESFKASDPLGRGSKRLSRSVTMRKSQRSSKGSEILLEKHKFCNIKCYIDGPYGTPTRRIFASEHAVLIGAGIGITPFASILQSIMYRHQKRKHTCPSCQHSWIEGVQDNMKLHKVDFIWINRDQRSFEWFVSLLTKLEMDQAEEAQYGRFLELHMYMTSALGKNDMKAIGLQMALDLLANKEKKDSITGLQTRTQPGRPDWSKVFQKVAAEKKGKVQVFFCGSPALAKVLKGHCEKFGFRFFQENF

[11] = A549 cell viability effects, profiling panel, calcein-AM fluorescence, 48 h, basal (AID 1162); conditions: higher = more signal; note: test concentration not given here
[12] = adipocyte viability effects, profiling panel, cell-based, 3T3-L1 adipocytes, calcein-AM fluorescence, 48 h, basal (AID 1163); conditions: 3T3-L1 adipocytes viability, higher = more signal; note: test concentration not given here
[13] = HepG2 cell viability effects, profiling panel, calcein-AM fluorescence, 48 h, basal (AID 1164); conditions: higher = more signal; note: test concentration not given here
[14] = MM1S cell viability effects, profiling panel, calcein-AM fluorescence, 48 h, basal (AID 1165); conditions: higher = more signal;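 note: viability of MM1S multiple myeloma cells under basal unstimulated conditions; test concentration not given here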
[15] = basal RPMI8226 viability, no added stimulus, profiling panel, cell-based, calcein-AM fluorescence, 48 h, PK04 Diversity Set (AID 1166); conditions: RPMI8226 myeloma viability, higher = more signal;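 note: cells grown under basal conditions without added stimulus; test concentration not given here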
[16] = basal HepG2 mitochondrial membrane potential changes, profiling panel, cell-based, JC-1 fluorescence, 24 h, 100 nL compound (AID 1167); conditions: higher = more signal; note: test concentration not given here
[17] = basal 3T3-L1 adipocyte mitochondrial potential changes, profiling panel, cell-based, JC-1 fluorescence, 3T3-L1 adipocytes, 24 h, 100 nL compound (AID 1168); conditions: JC-1 mitochondrial fluorescence, higher = more signal, called active from +8 up or from −8 down; note: test concentration not given here
[18] = basal RPMI8226 mitochondrial membrane potential changes, profiling panel, cell-based, JC-1 fluorescence, 24 h, 100 nL compound (AID 1169); conditions: RPMI8226 myeloma, JC-1 mitochondrial potential fluorescence, higher = more signal; note: test concentration not given here
[19] = basal MM1S mitochondrial membrane potential changes, profiling panel, cell-based, JC-1 fluorescence, 24 h, 100 nL compound (AID 1170); conditions: higher = more signal; note: test concentration not given here
[20] = A549 lung cancer cell viability effects, profiling panel, resazurin fluorescence, 24 h, PK04 Diversity Set (AID 1171); conditions: higher = more signal, called active from +8 up or from −8 down; note: test concentration not given here

Structure (SMILES)	z-score [1]	composite z-score [2]	z-score [3]	z-score [4]	z-score [5]	z-score [6]	z-score [7]	z-score [8]	z-score [9]	z-score [10]	z-score [11]	z-score [12]	z-score [13]	z-score [14]	z-score [15]	z-score [16]	z-score [17]	z-score [18]	z-score [19]	z-score [20]
C=CCC(OC(C)=O)[C@@H]1[C@@H](N(Cc2ccc(-c3ccccc3)cc2)C(=O)c2ccc(-c3ccccc3)cc2)c2cc(OCCCO)ccc2N1C(=O)c1ccc2ccccc2n1 (stereo not given in full)	0.803 (inactive)	0.026	0.135 (inactive)	0.078 (inactive)	-0.452 (inactive)	-0.033 (inactive)	0.364	1.18 (inactive)	1.33 (inactive)	1.17	0.393	0.167	0.486	-0.265	-0.189	2.22	-0.124 (inactive)	-0.742	-0.133	1.67 (inactive)
Cc1ccc(F)cc1S(=O)(=O)N[C@@H]1CCN(Cc2ccc3c(c2)OCO3)C1	-3.25 (inactive)	-0.0984	1.36 (inactive)	0.491 (inactive)	0.076 (inactive)	0.329 (inactive)	-0.0688	-0.438 (inactive)	-0.228 (inactive)	-0.687	0.923	-0.447	0.326	0.361	-0.525	-0.184	-0.0208 (inactive)	0.302	-0.591	-0.156 (inactive)
CN(C)CCCCNC(=O)[C@H]1C[C@H]2C(=O)NCC(=O)N2[C@H]1c1cccc(OCCO)c1	1.06 (inactive)	-0.007	0.799 (inactive)	0.33 (inactive)	-0.0825 (inactive)	0.129 (inactive)	-0.0315	-0.241 (inactive)	0.382 (inactive)	1.05	1.11	-0.237	-0.13	0.585	0.0875	0.348	0.871 (inactive)	-0.223	-0.348	1.26 (inactive)
CC(C)C[C@@H]1NC(=O)[C@@H]2C[C@H](C(=O)O)[C@H](c3ccc(O)cc3)N2C1=O	2.59 (inactive)	0.013	4.56 (inactive)	0.677 (inactive)	-0.641 (inactive)	0.179 (inactive)	1.09	0.304 (inactive)	0.398 (inactive)	-0.107	0.704	0.37	0.285	-1.32	0.126	0.962	-0.773 (inactive)	-0.49	0.3	1.64 (inactive)
CCOC(=O)C[C@H]1[C@H](OC(=O)c2cc3ccccc3oc2=O)[C@@H](NC(=O)C2CCCCC2)c2cc(OCCCO)ccc2N1C(=O)Cc1ccc(OC)cc1	-0.926 (inactive)	0.266	2.92 (inactive)	0.275 (inactive)	0.722 (inactive)	0.328 (inactive)	0.0301	1.57 (inactive)	1.01 (inactive)	1.63	-0.266	0.535	0.391	0.254	0.0583	0.38	-0.229 (inactive)	0.0411	0.185	-0.545 (inactive)
COc1ccc(C(O)C2C=CC3C(=O)N(C)C(=O)C3N2Nc2ccc([N+](=O)[O-])cc2[N+](=O)[O-])cc1OCc1ccccc1 (stereo not given)	-1.07 (inactive)	0.703	-0.686 (inactive)	0.958 (inactive)	0.0971 (inactive)	0.975 (inactive)	-1.21	0.0939 (inactive)	0.703 (inactive)	2.34	-0.65	-0.861	0.166	0.106	-0.499	-0.475	-0.74 (inactive)	0.0687	-0.371	-0.682 (inactive)
CCOC(=O)C1=CC[C@@H](c2ccccc2)N(S(=O)(=O)C[Si](C)(C)C)[C@H]1c1ccccc1	-2.2 (inactive)	0.0437	2.05 (inactive)	1.83 (inactive)	0.0192 (inactive)	0.999 (inactive)	-0.692	0.324 (inactive)	-1.26 (inactive)	0.839	-0.96	0.147	0.0425	0.0106	0.242	-1.37	-0.479 (inactive)	-0.687	-0.667	0.946 (inactive)
CCOC(=O)C1=CCC(c2cc3ccccc3[nH]2)N(S(=O)(=O)c2ccccc2[N+](=O)[O-])C1 (stereo not given)	-0.485 (inactive)	-0.391	4.73 (inactive)	0.822 (inactive)	-0.217 (inactive)	0.631 (inactive)	-0.146	0.269 (inactive)	-0.546 (inactive)	0.731	0.0857	-0.913	0.527	0.277	-0.467	1.17	-0.433 (inactive)	-0.366	-1.61	-0.869 (inactive)
COCCOC(=O)N1C(=O)[C@@]2(c3cc(C#Cc4ccc(OC)cc4)ccc31)[C@H](C(=O)N1CCCCCCC1)[C@H]1C(=O)O[C@H](c3ccccc3)[C@H](c3ccccc3)N1[C@@H]2c1ccccc1OCCO	0.0696 (inactive)	2.74	0.688 (inactive)	1.36 (inactive)	0.286 (inactive)	1.07 (inactive)	-0.17	0.0983 (inactive)	-0.0381 (inactive)	0.724	-0.198	1.05	0.383	-0.197	-0.417	0.617	3.29 (inactive)	-0.16	-0.845	0.122 (inactive)
CCCCC(O)C1C=CC2C(=O)NC(=O)C2N1Nc1ccccn1 (stereo not given)	-2.16 (inactive)	0.235	-0.162 (inactive)	0.387 (inactive)	-0.343 (inactive)	0.483 (inactive)	-1.11	-1.48 (inactive)	-2.5 (inactive)	-2.17	-0.795	-0.291	1.18	0.106	0.0087	-1.68	-0.285 (inactive)	0.617	-0.00704	-0.751 (inactive)
CCOC(=O)C1=CC[C@@H](c2ccc(F)cc2)N(S(=O)(=O)c2ccc(C)cc2)[C@H]1c1ccc([N+](=O)[O-])cc1	0.251 (inactive)	-0.0946	1.83 (inactive)	1.12 (inactive)	-0.186 (inactive)	1.22 (inactive)	-0.399	1.36 (inactive)	0.856 (inactive)	1.4	-0.606	-0.415	-0.661	-0.724	0.192	1.65	-0.754 (inactive)	0.235	-0.862	1.8 (inactive)
COC(=O)[C@@]1(CCS(=O)(=O)c2ccccc2)N=C(c2ccc(OCCCO)cc2)O[C@H]1c1ccccc1N=[N+]=[N-]	-0.527 (inactive)	-0.0559	26.9 (active)	22.3 (active)	1.09 (inactive)	3.42 (inactive)	0.819	-1.31 (inactive)	1.02 (inactive)	-1.59	-1.66	0.81	-0.474	-0.746	0.206	0.335	-0.852 (inactive)	-0.687	-0.426	-2.02 (inactive)
NCCCC[C@@H]1NC(=O)[C@H]2C[C@@H](C(=O)NCc3ccc(F)cc3)[C@@H](c3cccc(OCCO)c3)N2C1=O	-0.405 (inactive)	0.254	-0.591 (inactive)	0.157 (inactive)	-0.805 (inactive)	0.274 (inactive)	-0.325	1.88 (inactive)	0.647 (inactive)	0.582	0.172	-0.716	1.13	-0.893	-0.259	-2.23	0.13 (inactive)	-0.968	-0.894	0.858 (inactive)
